The nature of test [1]: NCI Yeast Anticancer Drug Screen. Data for the rad50 strain (AID 155).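 Also: 0% = growth of vehicle-only cultures of the same strain.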 The conditions noted are these: S. cerevisiae rad50 strain growth inhibition, active compounds read high. The method in brief:
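Yeast carrying a defined DNA repair defect were exposed to test compounds, and growth was compared with vehicle-treated controls to give percent inhibition.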

Test [2] can be described thus: NCI Yeast Anticancer Drug Screen. Data for the mec2-1 strain (AID 157). The conditions noted are these: S. cerevisiae mec2-1 strain, active compounds read high. The method in brief:
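Growth inhibition is read against vehicle-treated controls after compound exposure of the mec2-1 yeast strain, which is defective in DNA damage repair or cell cycle control.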

Test [3] can be described thus: NCI Yeast Anticancer Drug Screen. Data for the sgs1 mgt1 strain (AID 161).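 Also: 0% = growth of cultures given vehicle only.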 The following applies: S. cerevisiae sgs1 mgt1 strain, active compounds read high. The essentials:
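Yeast cells carrying a defined DNA-repair defect were exposed to test compounds. Growth inhibition was measured relative to vehicle-treated controls.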

The nature of test [4]: NCI Yeast Anticancer Drug Screen. Data for the cln2 rad14 strain (AID 165).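 Also: 0% = growth equal to vehicle treated cultures.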 The conditions noted are these: S. cerevisiae cln2 rad14 strain, active compounds read high. The essentials:
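Growth inhibition, relative to vehicle-treated controls, is the read-out. The test organism is a yeast strain with defined genetic alterations, cln2 rad14.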

Test [5] can be described thus: NCI Yeast Anticancer Drug Screen. Data for the bub3 strain (AID 167). The conditions noted are these: S. cerevisiae bub3 mutant strain, active compounds read high. The method in brief:
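Compounds were applied to a genetically altered yeast strain carrying a cell-cycle control defect. Growth inhibition was scored against vehicle-treated controls.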

The nature of test [6]: NCI Yeast Anticancer Drug Screen. Data for the mlh1 rad18 strain (AID 175). The following applies: S. cerevisiae mlh1 rad18 strain growth inhibition, active compounds read high. The method in brief: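 Cells of a genetically altered yeast strain, deficient in DNA damage repair, were treated with compound. Their growth was then compared with that of vehicle-treated cultures to give inhibition.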

[7] abbreviates: at 5.0 µM (retest, dose inferred, filed as 0.5).
Setting [8] is: at 50.0 µM (retest, dose inferred, filed as 5.0).

About 79,000 compounds went through this panel and 15% of them were active in at least one assay; those are over-represented in the sample as a whole. A number with no mark means an inactive call. Calls of active or inactive are those of the source. Rule as the data show it: active = growth inhibition above about 70%; inactive = the rest.

Take `CC1CCC2(NC1)OC1CC3[C@@H]4CC=C5C=CCC[C@]5(C)C4CC[C@]3(C)C1C2C` (stereo partly drawn): the growth inhibition in test [1] (setting [7]) is -16%; in test [1] (setting [8]), 97% (active); in test [1] (at 50.0 µM), 90.8% (active); in test [2] (setting [7]) it was 4%; in test [2] (setting [8]), 99% (active); in test [2] (at 50.0 µM) it was 93.1% (active). The growth inhibition in test [3] (setting [7]) is -4%; in test [3] (setting [8]), 98% (active); in test [3] (at 50.0 µM) it was 91.6% (active); in test [4] (setting [7]), 6%; in test [4] (setting [8]), 97% (active); in test [4] (at 50.0 µM) it was 90.9% (active). Further, the growth inhibition in test [5] (setting [7]) is -33%; in test [5] (setting [8]) it was 98% (active); in test [5] (at 50.0 µM) it was 90.8% (active); in test [6] (setting [7]), -10%; in test [6] (setting [8]) it was 97% (active); in test [6] (at 50.0 µM), 89.1% (active).
With `CCn1c(=O)cc2n(C)c3ccccc3n2c1=O`, the growth inhibition is -30% in test [1] (setting [7]); -23% in test [1] (setting [8]); 17.3% in test [1] (at 50.0 µM); 0% in test [2] (setting [7]); -7% in test [2] (setting [8]); 17.4% in test [2] (at 50.0 µM). Also, the growth inhibition in test [3] (setting [7]) is -15%; in test [3] (setting [8]), -28%; in test [3] (at 50.0 µM), -5.15%; in test [4] (setting [7]), -39%; in test [4] (setting [8]) it was -24%; in test [4] (at 50.0 µM), 62.7%. For the same molecule, the growth inhibition in test [5] (setting [7]) was -23%; in test [5] (setting [8]), -15%; in test [5] (at 50.0 µM), 0.6%; in test [6] (setting [7]), -36%; in test [6] (setting [8]), -14%; in test [6] (at 50.0 µM), 23.4%.
Turning to `CN1CC(CN2CCCCC2)C(O)C(c2ccccc2)C1` (stereo not drawn), the growth inhibition in test [1] (setting [7]) is -3%; in test [1] (setting [8]), -1%; in test [1] (at 50.0 µM), 10.2%; in test [2] (setting [7]), -5%; in test [2] (setting [8]) it was -1%; in test [2] (at 50.0 µM), -4.5%. The growth inhibition is -3% in test [3] (setting [7]); 6% in test [3] (setting [8]); 9.3% in test [3] (at 50.0 µM); -5% in test [4] (setting [7]); -3% in test [4] (setting [8]); 34.4% in test [4] (at 50.0 µM). Further, the growth inhibition was -4% in test [5] (setting [7]); -8% in test [5] (setting [8]); 2.65% in test [5] (at 50.0 µM); -3% in test [6] (setting [7]); -2% in test [6] (setting [8]); 56.5% in test [6] (at 50.0 µM).
Regarding `CCCCCCCNC1CCCc2cc(OC)ccc21` (stereo not drawn), the growth inhibition was 40% in test [1] (setting [7]); 56% in test [1] (setting [8]); 85.5% (active) in test [1] (at 50.0 µM); 22% in test [2] (setting [7]); 31% in test [2] (setting [8]); 70.5% (active) in test [2] (at 50.0 µM). In addition, the growth inhibition in test [3] (setting [7]) is 28%; in test [3] (setting [8]), 64%; in test [3] (at 50.0 µM), 84.2% (active); in test [4] (setting [7]), 28%; in test [4] (setting [8]) it was 54%; in test [4] (at 50.0 µM) it was 72.5% (active). The growth inhibition in test [5] (setting [7]) is 21%; in test [5] (setting [8]), 35%; in test [5] (at 50.0 µM), 69.8%; in test [6] (setting [7]), 20%; in test [6] (setting [8]), 60%; in test [6] (at 50.0 µM), 71.2% (active).
For the molecule `Cc1cc(NC(=S)SCc2ccc3c(c2)OCO3)ccc1Cl`, the growth inhibition in test [1] (setting [7]) was 31%; in test [1] (setting [8]) it was 98% (active); in test [1] (at 50.0 µM), 91.5% (active); in test [2] (setting [7]), 16%; in test [2] (setting [8]) it was 99% (active); in test [2] (at 50.0 µM), 91.8% (active). Besides, the growth inhibition was 44% in test [3] (setting [7]); 98% (active) in test [3] (setting [8]); 91.5% (active) in test [3] (at 50.0 µM); 38% in test [4] (setting [7]); 98% (active) in test [4] (setting [8]); 89.7% (active) in test [4] (at 50.0 µM). In addition, the growth inhibition in test [5] (setting [7]) is 52%; in test [5] (setting [8]) it was 99% (active); in test [5] (at 50.0 µM), 91% (active); in test [6] (setting [7]), 24%; in test [6] (setting [8]), 97% (active); in test [6] (at 50.0 µM), 90.2% (active).
`CCC1(CC(=O)O)OCCc2c1[nH]c1c(C)c(Cl)ccc21` (stereo not drawn): the growth inhibition in test [1] (setting [7]) is 10%; in test [1] (setting [8]) it was 99% (active); in test [1] (at 50.0 µM) it was 95.7% (active); in test [2] (setting [7]) it was 1%; in test [2] (setting [8]), 99% (active); in test [2] (at 50.0 µM), 98.1% (active). The growth inhibition in test [3] (setting [7]) was 2%; in test [3] (setting [8]) it was 97% (active); in test [3] (at 50.0 µM), 97.8% (active); in test [4] (setting [7]), -2%; in test [4] (setting [8]), 96% (active); in test [4] (at 50.0 µM), 97.2% (active). For the same molecule, the growth inhibition is -4% in test [5] (setting [7]); 96% (active) in test [5] (setting [8]); 95.8% (active) in test [5] (at 50.0 µM); -1% in test [6] (setting [7]); 97% (active) in test [6] (setting [8]); 97.5% (active) in test [6] (at 50.0 µM).
Take `Cc1ccccc1NC(=O)C(=O)C(C#N)c1c(Cl)cccc1Cl` (stereo not drawn): the growth inhibition in test [1] (setting [7]) is -13%; in test [1] (setting [8]) it was 15%; in test [1] (at 50.0 µM), -15.6%; in test [2] (setting [7]), 6%; in test [2] (setting [8]), 11%; in test [2] (at 50.0 µM), 17.1%. The growth inhibition in test [3] (setting [7]) is -2%; in test [3] (setting [8]), 2%; in test [3] (at 50.0 µM), 25.6%; in test [4] (setting [7]), 0%; in test [4] (setting [8]), 10%; in test [4] (at 50.0 µM), -12.1%. In addition, the growth inhibition is -3% in test [5] (setting [7]); 25% in test [5] (setting [8]); 14.7% in test [5] (at 50.0 µM); 2% in test [6] (setting [7]); 3% in test [6] (setting [8]); 25.9% in test [6] (at 50.0 µM).
Turning to `O=C(O)CCc1ccc2ccccc2c1`, the growth inhibition in test [1] (setting [7]) is -2%; in test [1] (setting [8]), 48%; in test [1] (at 50.0 µM), 62.8%; in test [2] (setting [7]) it was 0%; in test [2] (setting [8]) it was 38%; in test [2] (at 50.0 µM) it was 51.4%. For the same molecule, the growth inhibition in test [3] (setting [7]) is 1%; in test [3] (setting [8]), 37%; in test [3] (at 50.0 µM), 37.7%; in test [4] (setting [7]), -4%; in test [4] (setting [8]), 32%; in test [4] (at 50.0 µM) it was 83.2% (active). In addition, the growth inhibition in test [5] (setting [7]) is -6%; in test [5] (setting [8]), 18%; in test [5] (at 50.0 µM) it was 53.7%; in test [6] (setting [7]), -4%; in test [6] (setting [8]), 41%; in test [6] (at 50.0 µM), 88.2% (active).
As to `COc1ccc(C(CN2CCOCC2)C(C)=O)cc1OC` (stereo not drawn), the growth inhibition in test [1] (setting [7]) is 7%; in test [1] (setting [8]), 81% (active); in test [1] (at 50.0 µM), 72.4% (active); in test [2] (setting [7]) it was 12%; in test [2] (setting [8]), 93% (active); in test [2] (at 50.0 µM), 70.1% (active). The growth inhibition in test [3] (setting [7]) was 13%; in test [3] (setting [8]), 85% (active); in test [3] (at 50.0 µM) it was 88.5% (active); in test [4] (setting [7]) it was 7%; in test [4] (setting [8]), 40%; in test [4] (at 50.0 µM) it was 23.6%. Besides, the growth inhibition was 10% in test [5] (setting [7]); 92% (active) in test [5] (setting [8]); 69.7% in test [5] (at 50.0 µM); 5% in test [6] (setting [7]); 93% (active) in test [6] (setting [8]); 87.2% (active) in test [6] (at 50.0 µM).
For the molecule `CN(C)CCOC(=O)C1(CCC2CCCCC2)CCCCC1`, the growth inhibition in test [1] (setting [7]) is 0%; in test [1] (setting [8]), 80% (active); in test [1] (at 50.0 µM) it was 96.9% (active); in test [2] (setting [7]) it was -1%; in test [2] (setting [8]), 17%; in test [2] (at 50.0 µM), 30.9%. Further, the growth inhibition in test [3] (setting [7]) was -2%; in test [3] (setting [8]), 57%; in test [3] (at 50.0 µM), 60.5%; in test [4] (setting [7]), -3%; in test [4] (setting [8]), 37%; in test [4] (at 50.0 µM), 18.7%. Further, the growth inhibition is 1% in test [5] (setting [7]); 32% in test [5] (setting [8]); 85% (active) in test [5] (at 50.0 µM); -2% in test [6] (setting [7]); 77% (active) in test [6] (setting [8]); 93.3% (active) in test [6] (at 50.0 µM).
As for `O=[N+]([O-])C1CCCC(C2=CSC3CCCCC3N2)C1` (stereo not drawn), the growth inhibition is 5% in test [1] (setting [7]); -7% in test [1] (setting [8]); 48.2% in test [1] (at 50.0 µM); -21% in test [2] (setting [7]); 10% in test [2] (setting [8]); 80.8% (active) in test [2] (at 50.0 µM). The growth inhibition in test [3] (setting [7]) was -26%; in test [3] (setting [8]), -2%; in test [3] (at 50.0 µM) it was 63.4%; in test [4] (setting [7]) it was -4%; in test [4] (setting [8]), 16%; in test [4] (at 50.0 µM) it was 11.1%. In addition, the growth inhibition in test [5] (setting [7]) is 1%; in test [5] (setting [8]), 29%; in test [5] (at 50.0 µM), 86% (active); in test [6] (setting [7]) it was -24%; in test [6] (setting [8]), 36%; in test [6] (at 50.0 µM), 37.9%.
